Source: PubChem BioAssay (National Center for Advancing Translational Sciences (NCATS))
In the library only some 19% were active in any assay of this set; here they are far more common.
Pf growth 48h: P. falciparum growth inhibition at 48 hours (one generation); P. falciparum luciferase growth in erythrocytes, 48 h; Potency, µM (titrated, usually from 28.7 µM), for the others: at the highest dose activity change, negative = inhibition, actives largely listed as inhibitors; actives 5.9% (n = 310,000); AID 504832; note: potency is the fitted concentration of half-maximal effect; % is set by controls: 0 for no effect and ±100 for the full control effect
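Read-out is firefly luciferase luminescence from an integrated reporter in P. falciparum, so falling signal marks reduced parasite growth. Infected erythrocytes were at 2% hematocrit and 0.1% parasitemia (final) in Albumax-supplemented RPMI 1640.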
SARS PLP yeast: SARS-CoV PLP inhibition in yeast. AID 485353. actives 0.19% (n = 330,000). S. cerevisiae expressing SARS-CoV PLpro, growth rescue. Potency, µM (top dose mostly 32.9 µM), inactives show top-dose activity, positive = growth rescue, most hits filed as activators; calls by dose curve; note: potency is the fitted concentration of half-maximal effect; 0% is about no effect; nearly all actives have a fitted effect of over 55% in size
CHX counter: counter-screen for Shiga toxin inhibitors: cycloheximide protein synthesis inhibition | cell reporter, cycloheximide protein synthesis inhibition counterscreen | max response, % | AID 2314 | actives 12% (n = 300,000); in the data active = max response mostly above about 13%, no sharp cut-off; inactive = mostly below about 14%; note: read at 38.3 µM for the half of the compounds with a filed dose; 0% is about no effect
Pf growth 96h: inhibits malaria parasite growth, 96 h; P. falciparum luciferase reporter growth, 96 h; AID 504834; Potency, µM (highest dose often 28.7 µM), inactives show at the highest dose activity change, negative = inhibition, most hits filed as inhibitors; actives 6.9% (n = 320,000); note: potency is the fitted concentration of half-maximal effect; % is set by controls: 0 for no effect and ±100 for the full control effect
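Compounds incubated with erythrocytes infected by luciferase-expressing P. falciparum (2% hematocrit, 0.05% parasitemia final) for 96 hours, 37 C in 5% CO2. Growth inhibition scored as decreased luciferase luminescence.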
AMA1-RON2 inh: disrupts binding of P. falciparum AMA1 to RON2. Potency, µM (series often up to 58.2 µM), for inactives: top-dose activity change, negative = inhibition, actives largely listed as inhibitors. AlphaScreen AMA1-biotinylated RON2 peptide binding. actives 0.2% (n = 360,000);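 note: potency is the fitted concentration of half-maximal effect; 0% = vehicle wells and -100% = peptide control; nearly all actives have a fitted effect of over 45% in size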
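AMA1 (3D7) with his tag at 25 nM final met compounds first, then biotinylated RON2 peptide at 25 nM; detection used donor plus acceptor beads, 10 µg/mL apiece, read by AlphaScreen after 30 min at room temperature.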
Shiga toxin inh: blocks Shiga toxin action in Vero cells | Vero cells, Shiga toxin protein synthesis inhibition reporter | inhibition, % at 38.7 µM | actives 9.2% (n = 290,000) | AID 2315; in the data active = inhibition mostly above about 28%, no sharp cut-off; inactive = mostly below about 43%; note: 0% is about no effect
Active calls of the source: *; i = inactive; ? = inconclusive; . = no result shown. Unless noted, calls come from the whole dose curve; as a rule, active = well fitted curve in the direction sought with a large enough effect; inconclusive = small, poorly fitted or top-dose-only effect, or another doubt; inactive = no such curve, though single readings can be large; an effect the other way counts as inactive or inconclusive.

SMILES	Pf growth 48h	SARS PLP yeast	CHX counter	Pf growth 96h	AMA1-RON2 inh	Shiga toxin inh
CCCCN1C(=O)/C(=C2\SC(N3CCCCC3)=NC2=O)c2ccccc21	88%	-11%	26*	166%	-18%	57*
Cc1ccc(C)c2[nH]c(=O)c(CCNC(=O)c3ccc(S(=O)(=O)N4CCCC4)cc3)cc12	12µM*	1%	-1	?	-9%	33
O=C(OCc1ccc(F)cc1Cl)c1ccccn1	35%	-22%	20*	-22%	3%	19
O=C(CCCN1C(=O)S/C(=C/C=C/c2ccccc2)C1=O)Nc1ccc(C(=O)O)cc1	-9%	2%	-4	?	1%	-25
CCOCCOC(=O)CCSc1n[nH]c(=O)[nH]c1=O	14%	-2%	-2	10µM*	1%	-19
CN(CC(=O)Nc1ccc(F)cc1)C(=O)CN1C(=O)NC(CCc2ccccc2)C1=O (stereo not drawn)	.	.	.	.	3%	.
CCC(CC)C1=NN2C(=N)/C(=C\c3cc(C)n(-c4cccc(C)c4)c3C)C(=O)N=C2S1	-9%	-15%	4	25%	9%	-10
COc1ccc(Cc2nc3ccc(C(=O)NCCCSC)cc3o2)cc1OC	-15%	-5%	45*	2.9µM*	8%	39*
COc1ccccc1N1CCN(CCCCNC(=O)c2ccc3ccccc3c2)CC1	?	.	.	4.1µM*	-13%	.
CC(CCCC(C)(C)O)CC1C2=C(CCCC2=O)OC2=C1C(=O)CCC2 (stereo not drawn)	15%	-5%	1	-21%	-3%	-4
CSCC[C@H](NC(=O)OC(C)(C)C)C(=O)N1CCC(C(=O)N[C@@H](C)C(=O)NCc2ccc(F)cc2)CC1	?	5%	1	?	-1%	-1
O=C(/C=C/c1cn(CC(O)CN2CCCCC2)c2ccccc12)c1ccccc1 (stereo not drawn)	13µM*	1%	12	?	-26%	20
CN1C(C(=O)N2CCc3ccccc3C2)=CC(c2ccc(F)cc2)=NS1(=O)=O	-7%	1%	0	64%	-9%	-1
CCOc1ccc(N2C(=O)NC(=O)/C(=C\c3ccc(N4CCCCC4)o3)C2=O)cc1	?	0%	2	13µM*	3%	32
CC1CCCC(C)N1C(=O)CSc1nnc(-c2cccs2)o1 (stereo not drawn)	15%	-4%	35*	-9%	8%	51*
O=C(O)c1cc(O)c2c(c1)[C@H]([C@H]1c3cc(C(=O)O)cc(O)c3C(=O)c3c(O[C@@H]4OC(CO)C(O)C(O)C4O)cccc31)c1cccc(O[C@@H]3OC(CO)C(O)C(O)C3O)c1C2=O (stereo partly drawn)	-5%	.	.	-2%	.	.
CCCCN1C(=O)NC2NC(=O)NC21 (stereo not drawn)	31%	17%	5	-21%	3.5µM*	-2
O=C(CSc1nc2ccc(S(=O)(=O)N3CCOCC3)cc2[nH]1)N1CCOCC1	.	-5%	-1	1.9µM*	-12%	-24
Cc1cccc(NC(=O)c2ccc(NCCc3ccccc3)c([N+](=O)[O-])c2)c1	-7%	-5%	-2	-29%	-12%	-6
CC(C)N=Cc1c(O)[nH]c2ccccc12	10%	-3%	-1	.	-4%	-27
Cc1nnc(NC2=NCCC2)o1	-1%	11%	12	29%	64%	10
CCC(=O)Nc1nnc(CCc2ccccc2)s1	24%	6%	13*	-17%	2%	22
O=Cc1ccc2c(c1)OCCOCCOCCOCCO2	.	.	.	.	-14%	.
c1ccc(C[n+]2c(-c3ccccc3)csc2Nc2ccccc2)cc1	?	-3%	15*	9.3µM*	-3%	36
COc1ccc(-n2cc(C(=O)c3ccccc3O)cn2)cc1	481%	-1%	18	i	-8%	40
SMILES	Pf growth 48h	SARS PLP yeast	CHX counter	Pf growth 96h	AMA1-RON2 inh	Shiga toxin inh
CCOC(=O)N1CCC(N2Cc3cccc(C(=O)O)c3C2=O)CC1	-1%	3%	-6	12%	15%	-6
O=C(Nc1cccnc1)c1cc2nc(C3CC3)cc(C(F)(F)F)n2n1	6%	-3%	11	29%	-3%	10
COc1ccc2nc(NC3=NCCN3)sc2c1	323%	-87%	55*	337%	-9%	28*
O=c1[nH]c(-c2ccccn2)nc2ccccc12	-54%	1%	44*	?	-25%	105
CCOC(=O)CCc1c(C)n[nH]c1C	28%	-1%	-2	-4%	8%	20
O=C(NC1CCCCCC1)C1c2ccccc2C(=O)N1CCCN1CCOCC1 (stereo not drawn)	-12%	-9%	-2	13µM*	-4%	-5
COc1ccc(N(C)S(=O)(=O)c2cccc(C(=O)NC3CCCC(C)C3C)c2)cc1 (stereo not drawn)	?	0%	.	?	-13%	.
N#CC1(c2ccccc2)CCC(=NO)CC1 (stereo not drawn)	.	26%	4	1.9µM*	-7%	25
O=C(NCC(c1ccco1)N1CCCC1)c1cn(-c2ccccc2)nc1-c1ccc(F)cc1 (stereo not drawn)	?	3%	.	8.3µM*	-16%	.
CCOc1ccc(NC2=CC(=O)C(=O)c3ccccc32)cc1	.	.	.	.	-28%	.
CN1c2ccccc2-c2nc3ccccc3n2C1c1ccncc1 (stereo not drawn)	?	26%	7	?	14%	-16
CC(=O)NCC(=O)OCC(=O)c1ccc(Cl)cc1	18%	1%	-3	41%	11%	-8
